# Pf apPOL inh: Pf-apPOL DNA polymerase inhibition; Recombinant Pf-apPOL, molecular beacon fluorescence, 1.5 h; inhibition, % at 10 µM; 0.25% of 210,000 active; AID 1794808
# mHTT CaM bind: disrupts binding of mutant huntingtin to calmodulin; P42858; AlphaScreen His-mHTT/GST-CaM binding, luminescence; inhibition, % at 15 µM; 3.6% of 190,000 active; AID 1671202
# Numbers stand for hits; - = inactive; . = no result given; ! = repeats disagree. Shown are actives, neighbours in structure and some others; about 3.6% of the full set was active somewhere. No stated cut-off is given here; in the data, active means inhibition above about 50%; inactive means the rest.
SMILES,Pf apPOL inh,mHTT CaM bind
CCOC(=O)Cc1nc(-c2ccccn2)n[nH]1,-,98
CCOc1cccc(CNC(=O)C2CC(=O)N(c3ccc4oc(C)nc4c3)C2)c1 (stereo not given),-,-
N#C/C(=C\c1ccco1)c1nc2ccccc2[nH]1,-,-
CC(=O)N1CCc2c(sc(NC(=O)c3cc(Cl)sc3Cl)c2C(N)=O)C1,-,-
CCCCC[C@H]1CN(CCc2ccccc2)C(=O)[C@@H]1CC(=O)NCc1ccc(OC)cc1,-,75
COc1cc(/C=C2\C(=O)Nc3ccc(Br)cc32)cc([N+](=O)[O-])c1O,-,96.0
COc1ccccc1-c1nc(C2CCCN(C(=O)COc3ccccc3)C2)no1 (stereo not given),-,-
COc1ccc2c(c1)c1c3n2CCNC3CCC1 (stereo not given),-,-
CSc1cccc(NC(=O)N2CCN(C)c3ccccc32)c1,-,80
O=C(c1cccc(Br)c1)N1CCC(n2c(-c3ccco3)nc3cccnc32)C1 (stereo not given),-,87.0
O=C(CSc1nnc(COc2ccc(Cl)cc2Cl)o1)NC1CCCCC1,-,-
C=C1CCN([C@@H](CC(C)C)C(=O)NCc2ccc(OC)cc2)S(=O)(=O)c2ccccc21,-,-
COc1cc2c(cc1OC)CN(Cc1ccc(Cl)c(Cl)c1)CC2,-,55.1
Oc1cc2c(cc1C(c1ccc3c(c1)OCO3)N1CCOCC1)OCO2 (stereo not given),.,94.5
N#CC1=C(N)SC(N)=C(C#N)C1c1cccc(Cl)c1,-,74
CC1(C)Nc2ccc(C(c3ccccc3)(c3ccccc3)c3ccccc3)cc2-c2c1ssc2=S,.,-
CNc1ccc([N+](=O)[O-])cc1-n1cc2c(c1-c1ccccc1)c(=O)n(C)c(=O)n2C,65.2,-
COc1nn(C)cc1C(=O)Nc1nnc(-c2ccco2)o1,-,-
COc1cccc(CNC(=O)c2cn3cc(Cl)ccc3n2)c1,-,-
CSc1cccc(NC(=O)CN(c2ccc(I)cc2)S(C)(=O)=O)c1,-,-
CCC(=O)NCc1nc2c(n1C)CN(C(=O)c1ccc(CC)cc1)CC2,-,-
CC(C)(C)NCC(O)COC(C)(C)C (stereo not given),-,-
COc1ccc(-c2nn(-c3ccccc3)cc2C2SCC(=O)N2Cc2ccccc2)cc1 (stereo not given),-,87
Brc1ccc(-c2csc(Nc3ccc4c(c3)OCO4)n2)cc1,-,61
COc1cccc(Nc2nc(-c3ccccc3)cs2)c1,-,62
SMILES,Pf apPOL inh,mHTT CaM bind
Cc1ccc(N2CCCN(Cc3ccccc3)C2=O)c(NC(=O)C2CC2)c1,-,-
CSc1ccc(Cl)c(C(=O)N2CCN(c3nc(CN4CCCC4)cs3)CC2)c1,-,-
CCN(CC)CCSc1nc2ccc(OC)cc2[nH]1,-,-
O=C(CN1CCC2(CC1)N=C(c1cccc(Cl)c1)C(=O)N2)Nc1cccc(Cl)c1,-,-
O=C(Nc1ccccc1C(=O)O)c1ccccc1,-,-
CCOc1ccccc1C(=O)N1CCc2cc(OC)c(OC)cc2C1COc1ccc(OC)cc1 (stereo not given),-,-
Cc1ccc(NC(=O)N2CC3CCCN3c3ccccc32)cc1C (stereo not given),-,84
c1ccc(CN2CCCC(Nc3ncnc4c3CCC4)C2)nc1 (stereo not given),-,-
Cn1c2ccc(Br)cc2c2nnc(SCCN3CCOCC3)nc21,-,80
COc1ccc(CN2CCC(C(=O)NCc3ccccc3Cl)CC2)c(OC)c1,-,-
CC1CN(C(=O)c2ccc(F)c(Cl)c2)CC1c1nc(-c2cccnc2)no1 (stereo not given),-,-
O=C(NCCN1CCCCCC1)c1ccc2c(c1)NC(=O)C1CCCCN21 (stereo not given),-,-
N#CCc1nn(-c2ccccc2)c(N)c1C#N,-,-
Cc1cccc(-c2noc(-c3ccc(=O)n(Cc4cccnc4)c3)n2)c1,-,-
CCOc1ccc(CC(=O)N2CCn3cnnc3C2)cc1,-,-
O=C(COc1ccc(F)cc1F)Nc1cccc(-c2ccc(N3CCOCC3)nn2)c1,-,-
O=C(Nc1cccc2cccnc12)c1ccc(Cl)cc1Cl,-,-
CCC(=O)NC(c1ccccc1Cl)c1ccc2cccnc2c1O (stereo not given),-,100
CC(=O)Nc1ccc(NC(=O)CCc2c[nH]c3ccccc23)cc1,-,-
COc1ccc(-c2c(C#N)c(N)nc(SCC(=O)c3ccc(O)c(O)c3)c2C#N)cc1,-,99
COc1ccccc1N1CCN(c2nc(N3CCCCC3)c3cnn(C)c3n2)CC1,-,-
